Kir21 inh: inhibitors of mouse Kir2.1 inward-rectifier potassium channel; HEK293-Kir2.1, FluxOR thallium flux fluorescence; hits give low values; hit rate 0.85% among 310,000; B-score at 10 µM;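 active = fluorescence ratio B-score at or below minus 3 SD of library scores, with starting-brightness B-score within 2 SD, cut at about -4.2 in these data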;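 note: channel flux triggered by added potassium and thallium sulfate stimulus; B-score of peak minus minimum fluorescence over baseline after thallium stimulus; more negative B-score means stronger Kir2.1 block with less thallium influx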
CHT PAM: CHT positive allosteric modulators, primary screen, cell-based, membrane potential dye, choline EC20; High affinity choline transporter 1 (Homo sapiens), Q9GZV3; CHT-expressing cells; hits give high values; LV-AA mutant CHT in HEK293 cells; B-score at 10 µM; hit rate 0.49% among 310,000; AID 488977, 2010;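 active = initial fluorescence not abnormally high and integrated response B-score, plate-corrected, over 3 SD above library mean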
Target sequence (Q9GZV3 whole entry, looked up): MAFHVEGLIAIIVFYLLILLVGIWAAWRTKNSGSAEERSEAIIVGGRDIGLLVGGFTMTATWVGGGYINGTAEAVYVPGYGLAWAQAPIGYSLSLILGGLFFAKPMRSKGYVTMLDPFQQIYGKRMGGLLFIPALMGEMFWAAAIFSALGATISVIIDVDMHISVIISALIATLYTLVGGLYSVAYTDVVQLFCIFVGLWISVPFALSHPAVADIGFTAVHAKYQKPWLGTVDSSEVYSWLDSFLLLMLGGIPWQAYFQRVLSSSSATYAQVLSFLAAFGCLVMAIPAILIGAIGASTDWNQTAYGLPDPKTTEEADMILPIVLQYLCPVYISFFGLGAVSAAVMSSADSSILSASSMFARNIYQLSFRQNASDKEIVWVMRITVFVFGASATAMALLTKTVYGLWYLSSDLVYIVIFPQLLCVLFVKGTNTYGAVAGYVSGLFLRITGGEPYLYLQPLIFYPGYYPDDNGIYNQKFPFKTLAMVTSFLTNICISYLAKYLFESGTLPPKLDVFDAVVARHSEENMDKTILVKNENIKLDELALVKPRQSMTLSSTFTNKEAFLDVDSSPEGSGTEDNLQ
TMEM16A act: TMEM16A chloride channel activators or potentiators, primary screen, cell-based, HTS; HEK293 TMEM16A/YFP-H148Q/I152L, iodide quench fluorescence; hits give low values; AID 623877, 2012; B-score at 10 µM; hit rate 0.3% among 340,000; Anoctamin-1 (Mus musculus), Q8BHY3;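 active = fluorescence-ratio B-score plate-corrected deviation score at least 3 library SD below zero, with starting fluorescence score within 5 deviations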;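 note: channel opened by trigger with iodide after compound preincubation; score built on the fluorescence ratio of max minus min over baseline; more negative score means more quench and so TMEM16A activation or potentiation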
CHT inh: inhibitors of human choline transporter CHT; CHT-expressing cells, membrane potential dye, choline response; hits give low values; High affinity choline transporter 1 (Homo sapiens), Q9GZV3; B-score at 10 µM; AID 488975, 2010; hit rate 0.86% among 310,000;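 active = B-score over 3 SD under the library average, and starting fluorescence ratio not unusually high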;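 note: choline stimulus applied at its EC90 after an EC20 pre-addition; B-score computed on integrated fluorescence ratio after choline addition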
ANO1 block: TMEM16A chloride channel inhibitors, primary screen, cell-based, HTS; HEK293 TMEM16A/YFP iodide influx fluorescence, ionomycin; normalized B-score (activity score, 25-100; higher = stronger inhibition) at 10 µM; hit rate 1.2% among 310,000; AID 588511, 2011;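 active = ratio plate-corrected score three or more library SD toward inhibition, starting fluorescence score within five deviations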;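 note: score derived from kinetic fluorescence span divided by baseline fluorescence per well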
Rce1 inh: yeast Rce1p protease inhibitors, primary screen, biochemical, fluorescence, cell-free homogeneous; AID 2563, 2010; calls only; hit rate 0.27% among 290,000; yeast membranes, quenched prenylated peptide cleavage fluorescence; CAAX prenyl protease 2 (Saccharomyces cerevisiae (strain ATCC 204508 / S288c)), Q03530;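 active = fall in fluorescence gain of 50% or more versus controls, with final raw signal at or below 3038400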;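 note: plate controls were neutral control wells for no effect and wells lacking membranes for full effect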
An asterisk follows results filed as active; i = inactive; . = no result given; + = active, no number. Only some compounds are listed: those with a hit (about 3.2% of all), similar ones and a draw of the others.

SMILES	Kir21 inh	CHT PAM	TMEM16A act	CHT inh	ANO1 block	Rce1 inh
COc1ccc(C(=O)N2CCN(C)C(=O)[C@@H]2C)cc1OC1CCN(C(C)C)CC1	1.6	i	i	i	i	i
Cc1cccc(Nc2c3c(nc4ccccc24)CCC3)c1	-6*	i	i	i	i	i
COC(=O)c1cc2c(n1S(=O)(=O)c1ccc(C)cc1)C(=O)C(=O)c1[nH]cc(C(=O)OCc3ccccc3)c1-2	.	.	i	.	.	.
CCN(CCn1cccn1)Cc1cn[nH]c1-c1cccc2ccccc12	-0.31	i	-6.2*	i	i	i
O=C(CN1C(=O)COc2ccc(S(=O)(=O)N3CCOCC3)cc21)NCc1ccccn1	-0.43	i	i	i	i	i
CC(NC(=O)c1cc2c(=O)n(C)c3ccccc3c2n1C)c1ccc2c(c1)OCCO2 (stereo not drawn)	2.7	i	i	i	i	i
COc1ccc(N2CCN(C3CCCCC3NS(=O)(=O)c3ccc(Cl)cc3)CC2)cc1 (stereo not drawn)	1.1	i	i	i	i	i
CCCn1c(=N)n(CC(O)c2ccc(C)cc2)c2ccccc21 (stereo not drawn)	-6*	i	i	i	i	i
Cc1nc2sccn2c1-c1csc(NCc2ccccc2)n1	-0.48	i	i	i	25*	.
N#Cc1ncc(Cc2ccccc2)nc1C#N	-0.11	i	i	i	i	i
Cn1c(=N)n(CC(O)c2cccc3ccccc23)c2ccccc21 (stereo not drawn)	-4.4*	i	i	i	i	i
O=C(NC1CCCCC1)C(c1ccco1)N(C(=O)C(F)(F)F)C1CC1 (stereo not drawn)	0	i	-5.9*	i	i	i
COc1ccccc1-c1cc(C(=O)Nc2cccnc2)no1	0.71	11*	i	i	i	i
Nc1nc(=O)n(C2CCCO2)cc1Br (stereo not drawn)	.	.	i	.	.	.
CC(C)COC(=O)NC1c2ccccc2Oc2ccccc21	1	i	i	i	i	i
COc1ccc(NC(=S)NNC(=S)Nc2cccc(C(F)(F)F)c2)cc1	0.37	i	-6.7*	i	i	i
COc1cccc(NC(=O)N2CCN(c3nc(-c4cccc(OC)c4)cs3)CC2)c1	2	i	i	i	i	i
CCN1CCN(c2ccc(S(=O)(=O)N3CCCCC3)cc2NC(=O)C(C)Oc2ccc(F)cc2)CC1 (stereo not drawn)	-5.2*	i	i	i	i	i
COc1ccc(NC(=S)NNc2ccc([N+](=O)[O-])cc2S(=O)(=O)Nc2ccc(C)cc2C)cc1	-0.53	i	i	i	100*	i
CCc1ccc(CC2S/C(=C(\C#N)C(C)=O)NC2=O)cc1 (stereo not drawn)	1.2	i	i	i	100*	i
CCOC(=O)C(CCCCCOc1ccccc1[N+](=O)[O-])C(=O)OCC	0.44	i	i	i	i	i
CN(C(=O)COC(=O)c1cn(-c2ccccc2)nc1-c1ccccc1)C1CCS(=O)(=O)C1 (stereo not drawn)	-0.15	i	i	i	i	+
CCOC(=O)c1sc2ncnc(N3CCN(c4ccc(OC)cc4)CC3)c2c1C	-2	i	i	i	i	i
CCCN1CCN(C(=O)CCn2c(=O)c3cccn3c3cccnc32)CC1	1.4	i	i	i	i	i
O=C(NCCN1CCCCC1)Nc1ccc(F)cc1F	-0.74	i	i	i	i	i
SMILES	Kir21 inh	CHT PAM	TMEM16A act	CHT inh	ANO1 block	Rce1 inh
CCCCn1nc(C(=O)Nc2ccc(-n3cnnn3)cc2)c2ccccc2c1=O	.	.	i	.	.	.
CCSCCOC(=O)C1=C(C)NC(=O)NC1c1ccccc1 (stereo not drawn)	-0.84	i	i	i	i	+
c1ccc(Nc2nc(-c3ccccc3)ns2)cc1	2	i	-8.9*	i	i	i
O=C1NC(Cc2c[nH]c3ccccc23)C(=O)N1Cc1ccccc1 (stereo not drawn)	-3.6	i	i	i	i	i
Cc1ccc(S(=O)(=O)N2CCN(C(=O)c3cc4c(C)nn(-c5ccccc5)c4s3)CC2)cc1	0.71	i	i	i	i	+
CC(=O)Oc1ccc(C(c2ccc(OC(C)=O)cc2)c2ccccn2)cc1	-4.3*	i	i	i	i	i
Cc1ccc(NC(=O)CN2C(=O)S/C(=C/c3ccc(-c4cc(C(=O)O)ccc4C)o3)C2=O)cc1C	-1.2	i	i	i	100*	i
C=CCn1c(SCC(=O)Nc2ccc(C(=O)O)cc2)nnc1-c1cccnc1	-0.02	i	i	i	i	i
CCN(CC)S(=O)(=O)c1ccc(=O)n(CC(=O)N2Cc3ccccc3CC2C(N)=O)c1 (stereo not drawn)	.	.	i	.	.	.
O=C(CCl)NN1C(=O)NC(c2ccccc2)(c2ccccc2)C1=O	0.15	i	i	i	i	i
COc1ccccc1N1CCN(C(=O)c2ccc(Cn3c(=O)[nH]c4ccsc4c3=O)cc2)CC1	1.7	i	i	i	i	i
COc1ccc(S(=O)(=O)NCCSCc2cccc(C)c2)cc1Br	-0.85	i	i	i	i	i
CCOP(=O)(c1ccccc1)c1nc(-c2ccccc2Cl)oc1N1CCCCC1 (stereo not drawn)	0.4	i	i	i	i	+
Cc1ccc(-n2cc(C(=O)c3cc(Cl)ccc3O)cc(C#N)c2=O)cc1	-0.46	i	i	i	25*	i
Cc1ccc(NC(=O)C2CCN(S(=O)(=O)c3cccnc3)CC2)cc1C	0.44	i	i	i	i	i
O=C(CCNC(=O)c1ccc([N+](=O)[O-])cc1)Nc1cccc(S(=O)(=O)N2CCOCC2)c1	.	.	i	.	.	.
C=CCC1(CC=C)CCCN1C(=O)c1cc(COc2cccc(OC)c2)on1	-0.57	i	i	i	i	i
Cc1ccc(C2(c3ccccc3)NC(=O)N(CC(=O)N3CC(=O)Nc4ccccc43)C2=O)cc1C (stereo not drawn)	.	.	i	.	.	.
Cn1c(Sc2ccc(Br)cc2)c(C=O)c2ccccc21	0.88	i	i	i	100*	i
CC(=O)c1ccc(-c2nnc(CCC(=O)N(C)Cc3c(C)nc4ccccn34)o2)s1	-0.02	i	i	i	i	i
Cc1nn(-c2ccccc2)c(Cl)c1/C=N/NC(=O)c1ccc(NS(=O)(=O)c2cccs2)cc1	0.51	i	.	i	i	i
N#CC1=C(N)NC(SCc2ccc(F)cc2)=C(C#N)C12CCCCC2	-4.4*	i	i	i	100*	i

Source: PubChem
